Reference: PubChem BioAssay (Tox21)
Unmarked numbers belong to inactive results. Results filed as inconclusive are left out. Where a call stands in place of a potency, no number is given. The source made the active and inactive calls. Unless noted, the call rests on the fitted dose curve.

Assays:
[1] = Nuclear factor erythroid 2-related factor 2/antioxidant responsive element (Nrf2/ARE) small molecule agonists: qHTS cell viability counter screen in human keratinocytes (AID 1919968; active means well fitted curve in the direction sought with a large enough effect in the repeat runs; an effect the other way counts as inactive or inconclusive; further: nearly all actives have a fitted effect of over 55% in size; further: potency means the concentration at half of the fitted maximal effect)
In short: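 Cells of the KeratinoSens line were plated at 1,500 per well and left for 5 h before compound transfer from DMSO stocks. After a 23 h incubation (37 C, 5% CO2), CellTiter-Fluor was added. Signal was taken as fluorescence intensity 1 h later.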

[2] = Nuclear factor erythroid 2-related factor 2/antioxidant responsive element (Nrf2/ARE) small molecule agonists: luciferase reporter gene qHTS assay in human keratinocytes (AID 1919969); further: nearly all actives have a fitted effect of over 35% in size; further: potency means the concentration at half of the fitted maximal effect
[3] = target: Gonadotropin-releasing hormone receptor (Homo sapiens) (UniProt P30968); assay: Human gonadotropin-releasing hormone receptor (GnRHR) small molecule agonists, calcium flux assay in GnRHR-HEK293 cells (AID 1920063); further: nearly all actives have a fitted effect of over 35% in size
In short: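 Compounds dissolved in DMSO are pin-transferred onto dye-loaded GnRHR-HEK293 cells, which were seeded 18 h before at 37 C/5% CO2. Calcium signal is read as fluorescence intensity at 1 s intervals for 3 min.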

[4] = target: KiSS-1 receptor (Homo sapiens) (UniProt Q969F8); assay: Human kisspeptin (KISS1R) small molecule agonists, calcium flux assay in KISS1R-HEK293 cells (AID 1920064; active means well fitted curve in the direction sought with a large enough effect in the repeat runs; an effect the other way counts as inactive or inconclusive)
In short: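 Cell line: HEK293, stable human KISS1R. Dye loading 1 h at 37 C after 18 h culture. Read: kinetic fluorescence, 480/540 nm, 3 min at 1 s intervals.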

[5] = G protein-coupled receptor (GPCR) small molecule agonists, calcium flux assay: HEK293 wild type cell line counter screen (AID 1920065)
In short: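 Tox21 10K compounds, 15 concentrations each in triplicate, pin-transferred in DMSO onto dye-loaded cells; kinetic read at 480/540 nm for 3 min, 1 s intervals.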

[6] = p53 small molecule agonists, cell-based qHTS assay with human liver microsomes (AID 1963577)
In short: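 Fluorescence of the beta-lactamase reporter in p53RE-bla cells, detected with LiveBLAzer substrate (2 h, room temperature, dark), served as the read-out after 16 h compound exposure at 37 C with human liver microsomes and NADPH, each 0.5 mg/mL final.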

[7] = p53 small molecule agonists, cell-based qHTS assay with rat liver microsomes (AID 1963578)
In short: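 Cells carrying a p53 response element–beta-lactamase reporter were plated and rested 5 h, then dosed with compound in DMSO plus rat liver microsomes and NADPH, each at 0.5 mg/mL final. After 16 h at 37 C, LiveBLAzer substrate was added for 2 h.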

[8] = p53 small molecule agonists, cell-based qHTS assay with human liver microsomes: qHTS cell viability counter screen (AID 1963579); further: nearly all actives have a fitted effect of over 45% in size
In short: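 Cytotoxicity counter screen: p53RE-bla, 4,000 cells/well; 5 h settle, 37 C/5% CO2; cpd + HLM 0.5 mg/mL + NADPH 0.5 mg/mL (final); 16 h, 37 C; CellTiter-Glo, 30 min RT, luminescence.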

[9] = p53 small molecule agonists, cell-based qHTS assay with rat liver microsomes: qHTS cell viability counter screen (AID 1963580); further: nearly all actives have a fitted effect of over 45% in size
In short: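 Luminescent ATP readout (CellTiter-Glo, 30 min at room temperature) reports viability of p53RE-bla HCT-116 cells after 16 h at 37 C with test compounds under metabolic activation by rat liver microsomes and NADPH at 0.5 mg/mL final each.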

[10] = p53 small molecule agonists, cell-based qHTS assay: qHTS cell viability counter screen (AID 1963581); further: nearly all actives have a fitted effect of over 45% in size
In short: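 ATP content measured by luminescence in HCT-116 p53RE-bla cells treated 16 h at 37 C, same wells as the reporter screen.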

[11] = p53 small molecule agonists, cell-based qHTS assay (AID 1963582; active means well fitted activation curve with a large enough effect in the signal ratio in the repeat runs, not every such curve was filed as active; the % refers to the signal ratio)
In short: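 16 h compound exposure (37 C) of p53 response element–bla cells, preceded by 5 h recovery at 37 C/5% CO2; read-out via LiveBLAzer B/G FRET substrate, 2 h RT, fluorescence intensity.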

[12] = target: 5-hydroxytryptamine receptor 2A (Homo sapiens) (UniProt P28223); assay: 5-hydroxytryptamine receptor 2A (HTR2A) small molecule antagonists, cell-based qHTS assay (AID 1963586); further: nearly all actives have a fitted effect of over 45% in size
In short: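 CHO cells stably expressing human HTR2A were plated for 18 h at 37 C, then loaded with calcium dye for 1 h. Compounds were preincubated 5 min at room temperature before DOI (4 nM solution) was added. Kinetic fluorescence was read for 3 min.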

[13] = target: 5-hydroxytryptamine receptor 2A (Homo sapiens) (UniProt P28223); assay: 5-hydroxytryptamine receptor 2A (HTR2A) small molecule agonists, cell-based qHTS assay (AID 1963587); further: nearly all actives have a fitted effect of over 30% in size
In short: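 HTR2A-CHO cells, plated 18 h at 37 C/5% CO2, dye-loaded 1 h at 37 C; compounds in DMSO added by pin tool (agonist mode). Intracellular calcium flux read as kinetic fluorescence on FDSS over 2 min at 1 s intervals.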

[14] = target: Muscarinic acetylcholine receptor M1 (Homo sapiens) (UniProt P11229); assay: Cholinergic receptor muscarinic 1 (CHRM1) small molecule antagonists, cell-based qHTS assay (AID 1963588); further: nearly all actives have a fitted effect of over 40% in size
In short: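 Compounds were tested at 15 concentrations in three independent runs. Dye-loaded CHRM1-CHO cells were exposed 5 min at room temperature before stimulation by acetylcholine added at 50nM. Intracellular calcium was read kinetically on FDSS for 3 min.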

[15] = target: Muscarinic acetylcholine receptor M1 (Homo sapiens) (UniProt P11229); assay: Cholinergic receptor muscarinic 1 (CHRM1) small molecule agonists, cell-based qHTS assay (AID 1963589); further: nearly all actives have a fitted effect of over 35% in size
In short: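 Homogeneous fluorescence calcium flux, agonist mode. Human M1-expressing CHO cells; compound dosed at 15 concentrations, three independent runs; signal sampled every 1 sec.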

[16] = cAMP Responsive Elements (CRE) small molecule agonists, cell-based qHTS assay (AID 1963590)
In short: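 HEK 293T cells stably bearing CRE-bla were plated at 2,000 cells per well and rested 18 h. Compounds, positive controls or DMSO were added for 3 h at 37 C. LiveBLAzer B/G substrate was then loaded for 2 h at room temperature.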

[17] = cAMP Responsive Elements (CRE) small molecule antagonists, cell-based qHTS assay (AID 1963591; active means well fitted inhibition curve with a large enough effect in the signal ratio in the repeat runs, not every such curve was filed as active; the % refers to the signal ratio)
In short: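 First, CRE-bla HEK293T cells settled 18 h at 37 C. Next, compound and 0.25 uM final NKH477 were applied for 3 h. Last, LiveBLAzer B/G substrate was loaded for 2 h at room temperature.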

[18] = target: Beta-2 adrenergic receptor (Homo sapiens) (UniProt P07550); assay: Adrenergic beta2 receptor (ADRB2) small molecule antagonists, cell-based qHTS assay (AID 1963592); further: series mostly up to about 92 µM; nearly all actives have a fitted effect of over 50% in size
In short: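 Assay format: CHO-ADRB2 cells, 18-20hr seeding at 37C/5% CO2, then compound plus 1nM isoproterenol agonist mix for 0.5hr RT. Homogeneous time-resolved fluorescence cAMP detection after 1hr, expressed as 665/615 nm ratio.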

[19] = target: D(2) dopamine receptor (Homo sapiens) (UniProt P14416); assay: Dopamine D2 receptor (DRD2) small molecule agonists, cell-based qHTS assay (AID 1963594); further: nearly all actives have a fitted effect of over 35% in size
In short: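 HEK293 cells stably expressing DRD2 were cultured 24 h at 37 C, then given Ro20-1724 (0.1 mM final) and compounds for 10 min at room temperature. NKH477 (200nM) was then added for 30 min. cAMP was read by HTRF.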

[20] = target: D(2) dopamine receptor (Homo sapiens) (UniProt P14416); assay: Dopamine D2 receptor (DRD2) small molecule antagonists, cell-based qHTS assay (AID 1963595; active means well fitted inhibition curve with a large enough effect in the signal ratio in the repeat runs, with a control signal flat; the % refers to the signal ratio)
In short: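 HEK293 cells stably expressing DRD2 were preincubated with 0.1 mM Ro20-1724, then with compound for 10 min at room temperature. Cells were stimulated with 200 nM NKH477 plus 12 nM quinpirole for 30 min, and cAMP was read by HTRF.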

Chain of Gonadotropin-releasing hormone receptor (Homo sapiens) (P30968 whole entry, looked up): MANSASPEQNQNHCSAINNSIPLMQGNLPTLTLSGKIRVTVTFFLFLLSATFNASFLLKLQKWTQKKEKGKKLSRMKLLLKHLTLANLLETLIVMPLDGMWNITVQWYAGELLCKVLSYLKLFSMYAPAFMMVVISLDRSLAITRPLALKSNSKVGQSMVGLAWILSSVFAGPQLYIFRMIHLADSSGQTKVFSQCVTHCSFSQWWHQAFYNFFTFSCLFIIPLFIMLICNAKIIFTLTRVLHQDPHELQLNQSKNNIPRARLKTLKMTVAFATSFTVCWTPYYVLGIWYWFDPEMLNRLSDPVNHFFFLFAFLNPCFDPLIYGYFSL
Chain of 5-hydroxytryptamine receptor 2A (Homo sapiens) (P28223 whole entry, looked up): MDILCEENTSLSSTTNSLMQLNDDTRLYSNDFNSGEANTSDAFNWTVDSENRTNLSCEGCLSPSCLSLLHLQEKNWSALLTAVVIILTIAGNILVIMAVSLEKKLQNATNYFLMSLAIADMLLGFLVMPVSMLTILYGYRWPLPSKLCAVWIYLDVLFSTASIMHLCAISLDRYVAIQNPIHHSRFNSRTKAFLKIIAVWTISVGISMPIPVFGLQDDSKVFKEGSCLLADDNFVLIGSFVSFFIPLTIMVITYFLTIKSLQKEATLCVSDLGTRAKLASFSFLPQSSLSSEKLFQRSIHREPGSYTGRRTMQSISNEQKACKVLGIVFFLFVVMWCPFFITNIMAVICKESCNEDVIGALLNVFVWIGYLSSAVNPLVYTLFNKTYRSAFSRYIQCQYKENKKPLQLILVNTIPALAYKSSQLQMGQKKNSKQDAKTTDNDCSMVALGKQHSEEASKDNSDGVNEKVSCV
Chain of D(2) dopamine receptor (Homo sapiens) (P14416 whole entry, looked up): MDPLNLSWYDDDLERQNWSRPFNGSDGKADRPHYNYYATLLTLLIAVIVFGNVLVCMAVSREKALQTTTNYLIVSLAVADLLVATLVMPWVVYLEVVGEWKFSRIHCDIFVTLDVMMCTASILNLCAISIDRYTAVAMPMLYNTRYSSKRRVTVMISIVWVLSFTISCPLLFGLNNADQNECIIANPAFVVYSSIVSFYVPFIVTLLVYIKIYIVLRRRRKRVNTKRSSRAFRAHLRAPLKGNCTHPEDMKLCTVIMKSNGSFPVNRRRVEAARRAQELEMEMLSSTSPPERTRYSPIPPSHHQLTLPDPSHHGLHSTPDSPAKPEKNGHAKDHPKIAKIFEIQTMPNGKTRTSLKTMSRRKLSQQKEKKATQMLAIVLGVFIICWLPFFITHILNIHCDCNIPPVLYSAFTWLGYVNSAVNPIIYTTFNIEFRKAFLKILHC
Chain of Muscarinic acetylcholine receptor M1 (Homo sapiens) (P11229 whole entry, looked up): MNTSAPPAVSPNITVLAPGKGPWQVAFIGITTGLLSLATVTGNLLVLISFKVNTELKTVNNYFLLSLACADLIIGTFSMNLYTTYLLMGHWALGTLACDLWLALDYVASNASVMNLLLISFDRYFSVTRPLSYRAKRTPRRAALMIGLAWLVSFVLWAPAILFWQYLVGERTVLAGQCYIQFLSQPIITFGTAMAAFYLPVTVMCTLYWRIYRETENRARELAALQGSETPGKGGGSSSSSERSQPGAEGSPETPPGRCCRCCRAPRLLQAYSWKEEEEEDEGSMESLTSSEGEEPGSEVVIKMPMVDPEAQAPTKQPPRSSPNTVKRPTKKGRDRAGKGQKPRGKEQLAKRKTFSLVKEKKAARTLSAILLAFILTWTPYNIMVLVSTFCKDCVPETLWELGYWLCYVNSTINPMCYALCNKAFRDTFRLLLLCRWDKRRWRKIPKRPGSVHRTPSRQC
Chain of Beta-2 adrenergic receptor (Homo sapiens) (P07550 whole entry, looked up): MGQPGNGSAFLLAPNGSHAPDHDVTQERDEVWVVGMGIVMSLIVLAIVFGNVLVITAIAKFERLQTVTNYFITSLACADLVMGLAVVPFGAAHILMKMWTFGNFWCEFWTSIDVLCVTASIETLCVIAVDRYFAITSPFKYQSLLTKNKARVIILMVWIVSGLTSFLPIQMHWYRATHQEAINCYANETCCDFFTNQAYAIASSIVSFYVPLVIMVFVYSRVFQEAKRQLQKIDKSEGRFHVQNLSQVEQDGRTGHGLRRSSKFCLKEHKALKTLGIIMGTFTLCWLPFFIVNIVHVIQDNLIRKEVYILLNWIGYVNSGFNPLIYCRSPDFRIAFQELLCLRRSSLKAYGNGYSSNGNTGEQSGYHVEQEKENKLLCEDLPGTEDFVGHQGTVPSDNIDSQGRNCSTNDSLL
Chain of KiSS-1 receptor (Homo sapiens) (Q969F8 whole entry, looked up): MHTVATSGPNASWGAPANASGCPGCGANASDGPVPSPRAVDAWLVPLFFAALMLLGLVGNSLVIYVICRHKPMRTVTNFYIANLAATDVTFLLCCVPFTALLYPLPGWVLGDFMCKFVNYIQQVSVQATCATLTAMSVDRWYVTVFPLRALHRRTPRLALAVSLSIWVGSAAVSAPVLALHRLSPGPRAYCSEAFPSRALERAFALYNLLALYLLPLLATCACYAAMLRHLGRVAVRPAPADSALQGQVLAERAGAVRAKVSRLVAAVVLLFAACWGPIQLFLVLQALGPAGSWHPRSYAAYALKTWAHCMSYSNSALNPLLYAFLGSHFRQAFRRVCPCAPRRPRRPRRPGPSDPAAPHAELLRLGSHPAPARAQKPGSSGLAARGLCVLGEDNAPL

| SMILES | Potency [1] | Potency [2] | Potency [3] | Potency [4] | Potency [5] | Potency [6] | Potency [7] | Potency [8] | Potency [9] | Potency [10] | Potency [11] | Potency [12] | Potency [13] | Potency [14] | Potency [15] | Potency [16] | Potency [17] | Potency [18] | Potency [19] | Potency [20] |
| --- | --- | --- | --- | --- | --- | --- | --- | --- | --- | --- | --- | --- | --- | --- | --- | --- | --- | --- | --- | --- |
| CCCCCCC1CCOC1=O (stereo not drawn) | inactive | inactive | inactive | inactive | inactive | inactive | inactive | inactive | inactive | inactive | inactive | inactive | inactive | inactive | inactive | inactive | inactive | inactive | inactive | inactive |
| C1CS1 | inactive | inactive | inactive | inactive | inactive | inactive | inactive | inactive | inactive | inactive | inactive | inactive | inactive | inactive | inactive | inactive | inactive | inactive | inactive | inactive |
| Clc1ccc(Cl)cc1 | inactive | inactive | inactive | inactive | inactive | inactive | inactive | inactive | inactive | inactive | inactive | inactive | inactive | inactive | inactive | inactive | inactive | inactive | – | inactive |
| COC(=O)NS(=O)(=O)c1ccc(N)cc1 | inactive | inactive | inactive | inactive | inactive | inactive | inactive | inactive | inactive | inactive | inactive | inactive | inactive | inactive | inactive | inactive | inactive | inactive | inactive | inactive |
| O=NN1CCOCC1 | inactive | inactive | inactive | inactive | inactive | inactive | inactive | inactive | inactive | inactive | inactive | inactive | inactive | inactive | inactive | inactive | inactive | inactive | inactive | inactive |
| CS(=O)(=O)Cl | inactive | inactive | inactive | inactive | inactive | inactive | inactive | inactive | inactive | inactive | inactive | inactive | inactive | inactive | inactive | inactive | inactive | inactive | inactive | – |
| CC(C)OC(=S)S | 30.6 µM (active) | 15.4 µM (active) | inactive | inactive | inactive | inactive | inactive | inactive | inactive | inactive | inactive | inactive | inactive | inactive | inactive | inactive | inactive | inactive | inactive | inactive |
